# Laboratory results as given in PubChem BioAssay (Tox21).
# Where “and” joins values, the source holds several entries; their conditions need not be identical. Equal values may be shown once. Inconclusive results are not listed. A call without a number means that no potency is given here. The source holds several records for some structures; these can differ, active in one and inactive in another. Calls of active or inactive are those of the source. Unless noted, calls follow the shape of the dose curve; as a rule, active = well fitted curve in the direction sought with a large enough effect in the repeat runs; inconclusive = weak or mixed curves; inactive = no such curve, though single readings can be large; an effect the other way counts as inactive or inconclusive.
# Key:
# [1] = molecular target: Acetylcholinesterase (Homo sapiens) (UniProt P22303); experiment: Acetylcholinesterase (AChE) small molecule antagonists: colormetric cell-based qHTS assay (AID 1347395; calls by dose curve; also: nearly all actives have a fitted effect of over 30% in size; also: potency is read from the fitted curve at half-maximal effect)
# Procedure, shortened: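 SH-SY5Y cells attached overnight, exposed to compound 30 min at 37 C, then given DTNB/acetylthiocholine; after 90 min at 37 C, colorimetric thiocholine read gives cellular AChE activity.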
# [2] = molecular target: Acetylcholinesterase (Homo sapiens) (UniProt P22303); experiment: Acetylcholinesterase (AChE) small molecule antagonists: enzyme-based qHTS assay (AID 1347397; calls by dose curve; also: nearly all actives have a fitted effect of over 55% in size; also: potency is read from the fitted curve at half-maximal effect); conditions: Potency: AChE enzyme activity inhibition
# Procedure, shortened: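 rhAChE 50 mU/mL (dispensed) + cpd or DMSO, 30 min RT; add DTNB/acetylthiocholine cocktail, 10 min RT; colorimetric thiocholine readout. qHTS, 1536-well format.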
# [3] = molecular target: Acetylcholinesterase (Homo sapiens) (UniProt P22303); experiment: Acetylcholinesterase (AChE) small molecule antagonists: fluorescence cell-based qHTS assay (AID 1347398; calls by dose curve; also: nearly all actives have a fitted effect of over 50% in size); conditions: Potency: AChE activity
# Procedure, shortened: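 Read-out is Thiolite Green fluorescence at Ex/Em = 490/520 nm, formed by reaction with thiocholine released when cellular AChE in SH-SY5Y cells hydrolyzes acetylthiocholine. Compounds were preincubated 30 min at 37 C before substrate.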
# [4] = molecular target: Cytochrome P450 2D6 (Homo sapiens) (UniProt P10635); experiment: Cytochrome P450 Family 2 Subfamily D Member 6 (CYP2D6) small molecule antagonists: luciferase reporter qHTS assay (AID 1671196); also: nearly all actives have a fitted effect of over 50% in size; also: potency is read from the fitted curve at half-maximal effect
# Procedure, shortened: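 Inhibition of CYP2D6 was gauged by loss of luminescence, since light produced tracks the luciferin generated from a proluciferin substrate. A 10 min room-temperature preincubation preceded 1 h NADPH-supported turnover.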
# [5] = molecular target: Cytochrome P450 2C19 (Homo sapiens) (UniProt P33261); experiment: Cytochrome P450 Family 2 Subfamily C Member 19 (CYP2C19) small molecule antagonists: luciferase reporter qHTS assay (AID 1671197); also: nearly all actives have a fitted effect of over 65% in size; also: potency is read from the fitted curve at half-maximal effect
# Procedure, shortened: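 Luminescent readout of CYP2C19 activity: luciferin product detected 20 min after adding detection reagent. Before that, compound and enzyme-substrate mix preincubated 10 min at room temperature; NADPH-regenerating system started a 1 h, 37C reaction. Ketoconazole as positive control.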
# [6] = molecular target: Cytochrome P450 2C9 (Homo sapiens) (UniProt P11712); experiment: Cytochrome P450 Family 2 Subfamily C Member 9 (CYP2C9) small molecule antagonists: luciferase reporter qHTS assay (AID 1671198); also: nearly all actives have a fitted effect of over 50% in size; also: potency is read from the fitted curve at half-maximal effect
# Procedure, shortened: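 Enzyme-substrate mix preincubated with compound 10 min at room temperature; reaction started with NADPH regeneration solution, 1 h 37C. Luminescent luciferin product read after 20 min detection reagent.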
# [7] = molecular target: Cytochrome P450 1A2 (Homo sapiens) (UniProt P05177); experiment: Cytochrome P450 Family 1 Subfamily A Member 2 (CYP1A2) small molecule antagonists: luciferase reporter qHTS assay (AID 1671199); also: nearly all actives have a fitted effect of over 50% in size; also: potency is read from the fitted curve at half-maximal effect
# Procedure, shortened: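 Signal from luciferin formed by CYP1A2 from a proluciferin substrate is read as luminescence, expressed in relative luminescence units. Compounds sit with enzyme 10 min, NADPH-driven reaction runs 1 h, all at room temperature.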
# [8] = molecular target: Voltage-gated inwardly rectifying potassium channel KCNH2 (Homo sapiens) (UniProt Q12809); experiment: Human Ether-a-go-go-Related Gene (hERG) channel small molecule antagonists: fluorescence cell-based qHTS assay (AID 1671200); also: nearly all actives have a fitted effect of over 50% in size; also: potency is read from the fitted curve at half-maximal effect
# Procedure, shortened: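 hERG-U2OS cells plated overnight at 37 C, loaded with FluxOR II dye 1 h at RT in dark; after 10 min, thallium stimulus added. Fluorescence (480/540 nm) read kinetically for 2 min at 1 s intervals.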
# [9] = molecular target: Cytochrome P450 3A4 (Homo sapiens) (UniProt P08684); experiment: Cytochrome P450 Family 3 Subfamily A Member 4 (CYP3A4) small molecule antagonists: luciferase reporter qHTS assay (AID 1671201); also: nearly all actives have a fitted effect of over 50% in size; also: potency is read from the fitted curve at half-maximal effect
# Procedure, shortened: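 P450-Glo CYP3A4 luminescent assay: compounds preincubated 10 min at room temperature with enzyme and proluciferin substrate, NADPH regeneration added, 1 h room-temperature reaction, stopped with luciferin detection reagent; luminescence read after 20 min. Ketoconazole positive control.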
# [10] = molecular target: Acetylcholinesterase (Homo sapiens) (UniProt P22303); experiment: Acetylcholinesterase (AChE) small molecule antagonists: enzyme-based qHTS assay with human liver microsomes (AID 1347399; calls by dose curve; also: nearly all actives have a fitted effect of over 60% in size; also: potency is read from the fitted curve at half-maximal effect); conditions: Potency: qHTS inhibition
# Procedure, shortened: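 Recombinant human AChE (50 mU/mL in the enzyme mix) and human liver microsomes (0.25 mg/mL final) were preincubated with compound and NADPH (0.25 mg/mL final) for 30 min at 37 C. Acetylthiocholine/DTNB was then added; thiocholine was read colorimetrically after 10 min at room temperature.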
# Chain of Cytochrome P450 2C19 (Homo sapiens) (P33261 whole entry, looked up): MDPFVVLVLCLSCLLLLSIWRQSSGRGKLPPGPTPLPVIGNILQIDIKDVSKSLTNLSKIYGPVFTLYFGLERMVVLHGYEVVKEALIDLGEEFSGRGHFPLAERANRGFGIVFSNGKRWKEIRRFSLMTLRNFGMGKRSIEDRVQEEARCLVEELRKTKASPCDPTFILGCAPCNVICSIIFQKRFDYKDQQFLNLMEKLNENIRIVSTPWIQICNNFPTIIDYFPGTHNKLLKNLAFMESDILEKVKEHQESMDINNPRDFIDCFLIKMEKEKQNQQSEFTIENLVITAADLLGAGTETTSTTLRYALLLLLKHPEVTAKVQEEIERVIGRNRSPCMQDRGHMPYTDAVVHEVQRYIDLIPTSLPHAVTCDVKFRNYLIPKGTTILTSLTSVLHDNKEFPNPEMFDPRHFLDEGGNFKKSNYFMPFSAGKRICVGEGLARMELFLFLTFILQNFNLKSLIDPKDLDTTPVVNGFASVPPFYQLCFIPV
# Chain of Cytochrome P450 2D6 (Homo sapiens) (P10635 whole entry, looked up): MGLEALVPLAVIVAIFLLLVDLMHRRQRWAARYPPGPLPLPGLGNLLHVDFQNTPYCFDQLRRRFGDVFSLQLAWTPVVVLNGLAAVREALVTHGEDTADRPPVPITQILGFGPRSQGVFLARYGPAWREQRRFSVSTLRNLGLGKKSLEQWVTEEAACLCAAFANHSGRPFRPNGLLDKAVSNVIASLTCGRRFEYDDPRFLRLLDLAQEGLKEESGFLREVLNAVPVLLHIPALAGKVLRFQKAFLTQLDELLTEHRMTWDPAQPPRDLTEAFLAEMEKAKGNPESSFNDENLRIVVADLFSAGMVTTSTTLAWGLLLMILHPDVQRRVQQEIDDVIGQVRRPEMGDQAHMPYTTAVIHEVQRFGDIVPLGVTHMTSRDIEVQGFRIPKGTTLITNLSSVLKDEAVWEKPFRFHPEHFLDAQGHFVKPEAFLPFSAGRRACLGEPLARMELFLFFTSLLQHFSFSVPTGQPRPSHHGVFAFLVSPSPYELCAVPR
# Chain of Cytochrome P450 2C9 (Homo sapiens) (P11712 whole entry, looked up): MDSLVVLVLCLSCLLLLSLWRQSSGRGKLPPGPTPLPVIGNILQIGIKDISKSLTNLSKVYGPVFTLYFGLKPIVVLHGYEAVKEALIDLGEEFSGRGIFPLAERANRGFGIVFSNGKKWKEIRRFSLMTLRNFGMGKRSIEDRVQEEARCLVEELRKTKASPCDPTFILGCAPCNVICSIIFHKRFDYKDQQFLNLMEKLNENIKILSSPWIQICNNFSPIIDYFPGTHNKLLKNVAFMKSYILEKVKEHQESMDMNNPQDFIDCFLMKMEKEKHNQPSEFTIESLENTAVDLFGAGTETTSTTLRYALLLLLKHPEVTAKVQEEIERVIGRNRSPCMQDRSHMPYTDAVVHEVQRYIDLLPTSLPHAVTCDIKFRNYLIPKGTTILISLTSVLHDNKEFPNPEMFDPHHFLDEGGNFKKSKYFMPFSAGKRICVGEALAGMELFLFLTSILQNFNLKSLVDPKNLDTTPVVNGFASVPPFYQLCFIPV
# Chain of Cytochrome P450 1A2 (Homo sapiens) (P05177 whole entry, looked up): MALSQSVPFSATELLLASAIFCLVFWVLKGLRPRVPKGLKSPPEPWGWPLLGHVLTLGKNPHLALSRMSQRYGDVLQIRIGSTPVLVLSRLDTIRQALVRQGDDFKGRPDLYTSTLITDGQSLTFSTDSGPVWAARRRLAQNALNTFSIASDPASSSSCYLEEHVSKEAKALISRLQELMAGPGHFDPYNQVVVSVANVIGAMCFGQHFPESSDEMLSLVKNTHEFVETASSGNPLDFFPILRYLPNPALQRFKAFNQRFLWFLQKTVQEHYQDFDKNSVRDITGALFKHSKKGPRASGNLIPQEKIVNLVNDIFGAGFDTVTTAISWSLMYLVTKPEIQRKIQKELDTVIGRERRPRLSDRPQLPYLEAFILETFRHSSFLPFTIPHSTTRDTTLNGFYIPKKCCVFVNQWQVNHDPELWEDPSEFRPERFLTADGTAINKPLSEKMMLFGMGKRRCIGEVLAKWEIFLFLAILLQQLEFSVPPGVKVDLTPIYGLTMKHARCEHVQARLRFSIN
# Chain of Acetylcholinesterase (Homo sapiens) (P22303 whole entry, looked up): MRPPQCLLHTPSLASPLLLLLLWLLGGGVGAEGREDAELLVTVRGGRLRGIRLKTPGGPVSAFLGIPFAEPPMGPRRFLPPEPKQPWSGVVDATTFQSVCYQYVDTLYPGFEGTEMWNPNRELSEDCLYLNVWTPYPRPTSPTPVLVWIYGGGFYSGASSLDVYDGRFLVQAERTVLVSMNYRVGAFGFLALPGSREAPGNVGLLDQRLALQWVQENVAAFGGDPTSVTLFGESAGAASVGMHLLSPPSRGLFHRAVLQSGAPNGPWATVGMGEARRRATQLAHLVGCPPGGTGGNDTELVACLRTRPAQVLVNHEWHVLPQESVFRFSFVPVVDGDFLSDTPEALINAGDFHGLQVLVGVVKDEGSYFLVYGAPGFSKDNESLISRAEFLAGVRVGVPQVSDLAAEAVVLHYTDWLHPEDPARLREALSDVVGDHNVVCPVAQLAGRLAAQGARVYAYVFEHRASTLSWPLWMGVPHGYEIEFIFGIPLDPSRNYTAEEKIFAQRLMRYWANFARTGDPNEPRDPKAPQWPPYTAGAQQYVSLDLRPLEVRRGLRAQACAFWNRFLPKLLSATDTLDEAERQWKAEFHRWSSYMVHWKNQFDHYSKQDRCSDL
# Chain of Cytochrome P450 3A4 (Homo sapiens) (P08684 whole entry, looked up): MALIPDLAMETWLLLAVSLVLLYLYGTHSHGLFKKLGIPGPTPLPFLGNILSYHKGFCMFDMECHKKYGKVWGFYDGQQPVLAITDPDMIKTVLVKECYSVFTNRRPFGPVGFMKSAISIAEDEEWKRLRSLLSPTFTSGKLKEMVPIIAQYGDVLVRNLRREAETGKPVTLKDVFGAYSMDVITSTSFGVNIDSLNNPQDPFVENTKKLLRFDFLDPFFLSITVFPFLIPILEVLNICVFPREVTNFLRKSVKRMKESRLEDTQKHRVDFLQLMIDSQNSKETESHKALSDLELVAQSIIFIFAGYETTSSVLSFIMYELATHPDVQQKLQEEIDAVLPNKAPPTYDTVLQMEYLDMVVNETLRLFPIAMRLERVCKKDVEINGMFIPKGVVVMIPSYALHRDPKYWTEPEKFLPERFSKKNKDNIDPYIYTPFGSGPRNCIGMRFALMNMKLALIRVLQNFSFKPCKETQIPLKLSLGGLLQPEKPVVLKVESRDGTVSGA
# Chain of Voltage-gated inwardly rectifying potassium channel KCNH2 (Homo sapiens) (Q12809 whole entry, looked up): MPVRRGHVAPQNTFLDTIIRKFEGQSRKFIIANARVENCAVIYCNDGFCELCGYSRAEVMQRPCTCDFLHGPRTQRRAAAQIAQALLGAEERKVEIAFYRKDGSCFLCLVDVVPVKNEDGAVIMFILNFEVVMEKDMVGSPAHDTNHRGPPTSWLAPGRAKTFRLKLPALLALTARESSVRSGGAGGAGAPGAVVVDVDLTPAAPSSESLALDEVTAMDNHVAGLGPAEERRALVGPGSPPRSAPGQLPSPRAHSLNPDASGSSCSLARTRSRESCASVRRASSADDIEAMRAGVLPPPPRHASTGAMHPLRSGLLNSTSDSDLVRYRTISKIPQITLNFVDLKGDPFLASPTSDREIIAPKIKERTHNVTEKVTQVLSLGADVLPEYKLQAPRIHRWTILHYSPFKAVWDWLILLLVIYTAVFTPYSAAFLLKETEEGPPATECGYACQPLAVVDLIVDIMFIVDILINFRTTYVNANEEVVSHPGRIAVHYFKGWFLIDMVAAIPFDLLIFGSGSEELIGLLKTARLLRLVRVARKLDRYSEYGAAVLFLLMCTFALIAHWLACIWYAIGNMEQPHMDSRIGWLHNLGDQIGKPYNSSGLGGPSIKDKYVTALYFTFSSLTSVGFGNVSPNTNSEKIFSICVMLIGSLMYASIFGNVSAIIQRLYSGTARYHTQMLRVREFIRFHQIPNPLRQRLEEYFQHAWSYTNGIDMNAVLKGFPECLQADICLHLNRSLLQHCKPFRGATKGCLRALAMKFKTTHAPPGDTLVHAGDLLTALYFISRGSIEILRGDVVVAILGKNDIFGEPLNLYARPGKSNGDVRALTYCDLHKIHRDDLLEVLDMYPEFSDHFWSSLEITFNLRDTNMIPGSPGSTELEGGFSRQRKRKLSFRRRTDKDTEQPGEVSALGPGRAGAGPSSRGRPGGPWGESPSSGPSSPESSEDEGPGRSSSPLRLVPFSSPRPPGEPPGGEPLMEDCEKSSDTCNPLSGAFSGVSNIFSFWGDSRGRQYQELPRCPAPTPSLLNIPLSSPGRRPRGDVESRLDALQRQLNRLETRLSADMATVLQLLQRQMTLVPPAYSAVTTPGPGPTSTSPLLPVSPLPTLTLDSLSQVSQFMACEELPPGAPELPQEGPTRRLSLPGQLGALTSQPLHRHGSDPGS
SMILES,Potency [1],Potency [2],Potency [3],Potency [4],Potency [5],Potency [6],Potency [7],Potency [8],Potency [9],Potency [10]
CCC(CC)Nc1c([N+](=O)[O-])cc(C)c(C)c1[N+](=O)[O-],inactive,inactive,inactive,inactive,36.1 µM (active) and 10 µM (active),32.1 µM (active) and 25.2 µM (active),28.6 µM (active) and 17.8 µM (active),inactive,–,–
O=C(O)C(F)(F)C(F)(F)C(F)(F)C(F)(F)C(F)(F)C(F)(F)C(F)(F)F,inactive,inactive,inactive,inactive,–,1.78 µM (active) and 2.51 µM (active),inactive,inactive,inactive,–
COc1ccc(C=O)cc1,inactive,inactive,inactive,inactive,–,inactive,inactive,–,inactive,inactive
CC(C)(OOC(C)(C)c1ccccc1)c1ccccc1,inactive,inactive,–,35.1 µM (active) and inactive,35.1 µM (active) and 6.33 µM (active),31.3 µM (active) and 31.7 µM (active),inactive,–,inactive,inactive
c1ccc(NNc2ccccc2)cc1,inactive,inactive,–,inactive,inactive,71.7 µM (active) and inactive,32 µM (active) and 12.6 µM (active),inactive,inactive,inactive
CC(C)c1ccc(CO)cc1,inactive,inactive,inactive,inactive,–,39.9 µM (active),–,inactive,inactive,inactive
C=CCc1ccc(OC)cc1,inactive,inactive,–,5.47 µM (active) and inactive,–,inactive,–,inactive,–,inactive
CCCCCCCCOC(=O)c1ccccc1C(=O)OCCCCCCCC,inactive,inactive,–,inactive,50.1 µM (active) and inactive,14.2 µM (active),–,inactive,–,–
NC(=S)Nc1ccccc1,inactive,inactive,–,9.09 µM (active) and 35.6 µM (active),–,25.6 µM (active) and inactive,25.6 µM (active) and inactive,–,5.73 µM (active) and inactive,inactive
Oc1cc(Cl)ccc1Oc1ccc(Cl)cc1Cl,inactive,inactive,–,inactive,459 nM (active) and 389 nM (active),–,30.1 µM (active) and 17.4 µM (active),inactive,inactive,–
c1ccc(N=Nc2ccccc2)cc1,inactive,inactive,–,14.4 µM (active) and inactive,–,inactive,25.7 µM (active) and 10 µM (active),inactive,inactive,inactive
Cc1cccc(N)c1N,inactive,inactive,–,61.2 µM (active) and 17.8 µM (active),–,34.4 µM (active) and 35.6 µM (active),7.7 µM (active) and 14.2 µM (active),inactive,3.86 µM (active) and 11.2 µM (active),inactive
O=P(Oc1ccccc1)(Oc1ccccc1)Oc1ccccc1,19.9 µM (active) and 20 µM (active),7.06 µM (active) and 11.2 µM (active),–,inactive,–,6.3 µM (active) and 6.33 µM (active),9.98 µM (active) and 11.2 µM (active),21.8 µM (active) and 38.9 µM (active),inactive,35.4 µM (active) and 71 µM (active)
Nc1ccc(-c2ccc(N)c(N)c2)cc1N,–,–,–,28.2 µM (active),–,17.8 µM (active) and 2.83 µM (active),35.5 µM (active),inactive,5.01 µM (active) and 2.83 µM (active),–
COc1ccc(C(CN(C)C)C2(O)CCCCC2)cc1 (stereo unspecified),–,–,–,–,–,–,–,inactive,–,–
C=CCc1ccc2c(c1)OCO2,inactive,inactive,–,inactive,inactive,inactive,28.3 µM (active),–,inactive,–
S=C1NCCN1,–,–,–,–,–,–,–,inactive,–,–
CN(C)C(=O)Nc1ccc(Cl)cc1,inactive,inactive,–,9.86 µM (active),–,inactive,3.93 µM (active) and 3.99 µM (active),–,inactive,inactive
C=C(C)C(=O)OCC1CO1 (stereo unspecified),inactive,inactive,–,inactive,–,inactive,inactive,–,inactive,–
CCN(CC)C(=O)/C(Cl)=C(\C)OP(=O)(OC)OC,–,inactive,–,inactive,–,inactive,inactive and 39.9 µM (active),inactive,inactive,–
CCCCNC(=O)n1c(NC(=O)OC)nc2ccccc21,inactive,inactive,–,inactive,79.3 µM (active),–,25.1 µM (active) and 28.3 µM (active),inactive,inactive,inactive
CCOC(=S)S,–,–,–,–,–,–,–,inactive,–,–

SMILES,Potency [1],Potency [2],Potency [3],Potency [4],Potency [5],Potency [6],Potency [7],Potency [8],Potency [9],Potency [10]
N[C@@H](Cc1ccc(N(CCCl)CCCl)cc1)C(=O)O,–,–,–,34.1 µM (active) and 34.7 µM (active),–,17.1 µM (active) and 27.5 µM (active),–,inactive,–,–
Oc1cc(Cl)c(Cl)cc1Cl,inactive,inactive,–,inactive,inactive,inactive,22.3 µM (active) and 20 µM (active) and 22.4 µM (active),–,inactive,–
ClC1C(Cl)C(Cl)C(Cl)C(Cl)C1Cl (stereo unspecified),–,–,–,inactive and 39.9 µM (active) and 71 µM (active),–,32.4 µM (active) and 35.6 µM (active) and 31.7 µM (active),–,–,–,–
CCN(N=O)C(N)=O,inactive,inactive,–,inactive,69.7 µM (active) and inactive,inactive,inactive,inactive,inactive,–
O=[N+]([O-])c1c(Cl)c(Cl)c(Cl)c(Cl)c1Cl,39.8 µM (active) and 31.7 µM (active),inactive,–,31.6 µM (active) and inactive,–,inactive,8.9 µM (active) and 1.59 µM (active),–,inactive,–
O=[N+]([O-])c1cccc2ccccc12,inactive,inactive,–,inactive,inactive,inactive,3.17 µM (active) and 3.99 µM (active),–,inactive,–
NCc1cccnc1,inactive,inactive,–,inactive,–,inactive,inactive,–,inactive,inactive
Cc1ccc2c(c1N)C(=O)c1ccccc1C2=O,inactive,inactive,–,702 nM (active) and 5.64 µM (active),–,2.22 µM (active) and 3.99 µM (active),443 nM (active) and 633 nM (active),–,inactive,inactive
CCC(C)c1ccc(O)cc1 (stereo unspecified),inactive,inactive,–,inactive,–,–,35.9 µM (active) and 31.7 µM (active),inactive,inactive,–
CCC(C)(C)c1ccc(O)cc1,inactive,inactive,–,inactive,–,71.8 µM (active) and 63.3 µM (active),inactive,–,inactive,inactive
CCOC(=O)C(C)OC(=O)c1cc(Oc2ccc(C(F)(F)F)cc2Cl)ccc1[N+](=O)[O-] (stereo unspecified),inactive,inactive,–,–,–,7.06 µM (active) and 7.1 µM (active),inactive,inactive,inactive,inactive
c1nc[nH]n1,inactive,inactive,–,inactive,inactive,inactive,62 µM (active) and 71 µM (active),inactive,inactive,–
O=C(CCl)c1ccccc1,inactive,inactive,–,32.1 µM (active) and 31.7 µM (active),–,40.5 µM (active) and inactive,inactive,–,inactive,–
c1ccc(-c2cccc(-c3ccccc3)c2)cc1,inactive,inactive,–,inactive,20.2 µM (active) and 8.94 µM (active),28.6 µM (active) and 31.7 µM (active),5.7 µM (active) and 5.64 µM (active),–,inactive,–
CNC(=O)N(C)c1nnc(C(C)(C)C)s1,inactive,inactive,–,inactive,–,inactive,39.9 µM (active),–,inactive,inactive
CCCCC(CC)COC(=O)Cl (stereo unspecified),inactive,inactive,–,inactive,inactive,inactive,inactive,inactive,inactive,–
COP(=O)(OC)OC,inactive,inactive,–,inactive,9.01 µM (active) and inactive,32 µM (active) and inactive,35.9 µM (active) and inactive,–,16 µM (active) and inactive,–
CC(C)(c1cc(Cl)c(O)c(Cl)c1)c1cc(Cl)c(O)c(Cl)c1,inactive,–,–,inactive,–,35.6 µM (active) and 31.7 µM (active),inactive,inactive,63.3 µM (active),–
CCc1cccc(CC)c1N(COC)C(=O)CCl,inactive,inactive,–,inactive,9.71 µM (active) and 71 µM (active),30.7 µM (active) and 39.9 µM (active),inactive,inactive,–,–
CCCCN(CCCC)N=O,inactive,34.1 µM (active) and inactive,–,inactive,–,inactive,inactive,inactive,inactive,–
CNC(=O)Oc1cccc2c1OC(C)(C)O2,1.04 µM (active) and 399 nM (active),1.65 µM (active) and 356 nM (active),–,inactive,36.9 µM (active) and 71 µM (active),–,35.6 µM (active),inactive,inactive,10.4 µM (active) and 5.03 µM (active)
C1=Cc2cccc3cccc1c23,inactive,inactive,–,inactive,–,inactive,31.2 µM (active) and 25.2 µM (active),–,inactive,inactive
